The first experiment has as its target LY96. Description: pooled miR-30 sensor sort-seq; sequence = guide strand. The following applies: shRNA.
The sequence AATAGCTTCAACAACACATTTG showed a sensor-assay potency score (higher = more potent) of -1.65. Same read-out and setting: then TGTATGAAATACTTGCATCGGA, with -0.274; and TAAATCTCTCCTTGGAATGTAG, with -0.351; and TTCAACAACACATTTGTATTTT, with -1.05.

The sequence TTGTTGTATTCACAGTCTCTCC came in with a sensor-assay potency score (higher = more potent) of -1.2. Still for that read-out and setting: then TAGGATGACAAACTCCAAGCAA, with -0.085; and TTGCTTTAAATCTCTCCTTGGA, with 0.126; and TAATCGTCATCAGATCCTCGGC, with -0.407. On the same count and under the same terms, then AATTGCTTTAAATCTCTCCTTG, with -0.268; and TAGGTGTATGAAATACTTGCAT, with -0.275; and TTGTATTCACAGTCTCTCCCTT, with 0.102. On the same count and under the same terms, then TATAATTGCTTTAAATCTCTCC, with 0.0244.

The target of the next experiment is LYPD3. Described as above. As to conditions: shRNA.
Take ACTGTCTTCATCTTGTTCGGGG: the sensor-assay potency score (higher = more potent) came to 0.213. On the same count and under the same terms, then TTCATCCTGGACACAGCCCCGG, with -0.847; and TGCACTCTCATTACCTGCCGGG, with -0.389.

Source of the values: the OligoGym collection.
Also: reference of the scale not given here.
